PubChem BioAssay AID504369 (National Center for Advancing Translational Sciences (NCATS), 2011)
Values without a mark were called inactive. No rule for the calls is given here.

Assay: Counterscreen for Identifying a Potential Treatment of Ataxia-Telangiectasia: SAR for Probe
Details: cell-free AlphaLISA pKAP1 detection artifact counterscreen; series mostly up to 154 µM; activity change: at the top concentration
Text: NIH Chemical Genomics Center [NCGC] NIH Molecular Libraries Probe Centers Network [MLPCN] MLPCN Grant: MH089030-01 Assay Submitter (PI): Wei Zheng and Yosef Shiloh Ataxia-telangiectasia (A-T) is a devastating and progressive disease for which, there is no cure. Although A-T is a multisystem disease, it is stereotyped characterized by its neurological symptoms such as truncal ataxia, due to cerebellar cortical degeneration of the Purkinje and granule cells. Other symptoms of A-T are telangiectasias (dilated blood vessels), primary immunodeficiency, marked sensitivity to ionizing radiation (IR), chromosomal instability and predisposition to cancer. The underlying genetic cause of A-T is null mutations in the ATM (A-T mutated) gene. ATM is a nuclear serine/threonine kinase that functions as a master regulator of the cellular responses to double strand breaks (DSBs) in the DNA. Upon activation by DSBs, ATM phosphorylates a plethora of downstream targets, including KAP-1 on Ser82452. […] To screen for small molecules that will compensate for the loss of ATM in cells derived from A-T patients, we monitored KAP-1 phosphorylation as a readout for ATM-like activity using an AlphaLISA assay.
qHTS Assay Protocol: 1. […] Readout, EnVision, EnVision plate reader. […] EnVision protocol for 1536-well AlphaScreen read (30ms excitation, 100ms read), about 10 min/plate. […]

Compound	activity change
CC(=O)c1c(O)c(C)c(O)c(Cc2c(O)c3c(c(C(=O)/C=C/c4ccccc4)c2O)OC(C)(C)C=C3)c1O	13.5%
